The text below walks through data of PubChem BioAssay (NCATS).

The target of test [1] is Peroxisome proliferator-activated receptor gamma (Homo sapiens) (UniProt P37231). Description: qHTS assay for small molecule antagonists of peroxisome proliferator-activated receptor gamma signaling (AID 588537; active = well fitted inhibition curve with a large enough effect in the signal ratio, with a control signal flat, not every such curve was filed as active; the % refers to the signal ratio;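 note: reporter cells co-stimulated with 50 nM rosiglitazone agonist during compound treatment; % of control where 0% means no effect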). The gist of the method:
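HEK293 cells, PPAR-gamma-UAS-bla, 3000/well. Pre-incubation 6-6.5 h, 37 C. Compound titration with rosiglitazone 50 nM final, 16 h. CCF4 dye, 2 h RT, dual-emission fluorescence.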
In general terms: Quantitative high-throughput screening tests each substance at several concentrations.

The target of test [2] is Vitamin D3 receptor (Homo sapiens) (UniProt P11473). Description: qHTS assay for small molecule antagonists of vitamin D receptor signaling (AID 588541; calls by dose curve;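 note: receptor activated by calcitriol during compound treatment; series mostly up to about 77 µM; % is set by controls: 0 for no effect and ±100 for the full control effect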). The gist of the method:
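VDR-UAS-bla HEK293T cells (2000/well, 2% charcoal-stripped FBS) were treated with titrated compounds plus 1-alpha,25-dihydroxyvitamin D3 (50 nM or 3 nM final) for 16 h at 37 C. CCF4 beta-lactamase fluorescence was read; Hill fits gave IC50.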

Test [3] has the same target. Description: qHTS assay for small molecule agonists of vitamin D receptor signaling (AID 588543; calls by dose curve;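 note: 0% = DMSO basal and 100% = reference agonist control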). The gist of the method: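 β-lactamase reporter, VDR-UAS-bla HEK293T, agonist mode. Cells plated 5 h at 37 °C, compound titration 16 h at 37 °C, CCF4 dye 2 h RT, ratio 460/530 nm. Hill fit → EC50, efficacy vs 50 nM 1α,25-(OH)2D3.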
Test [4] concerns the target Thyroid hormone receptor beta (Homo sapiens) (UniProt P10828). Description: qHTS assay for small molecule agonists of thyroid hormone receptor beta signaling (AID 588545; calls by dose curve). The gist of the method:
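Cells (2500/well) were seeded, incubated 4 hrs at 37 C, dosed with a compound series, incubated 18 hrs, loaded with CCF4 dye for 2 hrs at RT, then read for fluorescence. Data were scaled between DMSO (0%) and 10 nM T3 (100%).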

Test [5] is described as follows: qHTS assay for small molecule antagonists of retinoid X receptor alpha signaling (AID 588546; active = well fitted inhibition curve with a large enough effect in the signal ratio, with a control signal flat, not every such curve was filed as active; the % refers to the signal ratio;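 note: cells stimulated with 9-cis-retinoic acid as agonist; % is set by controls: 0 for no effect and ±100 for the full control effect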). Particulars: HEK293T RXRa-UAS-bla, beta-lactamase ratio, antagonist mode; measured here: W530 green channel, cytotoxicity proxy. The gist of the method: (§1)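 Beta-lactamase reporter inhibition, read as CCF4 fluorescence ratio (ex 405, em 460/530 nm) after 2 h at RT. HEK293T UAS-bla cells, 2500/well, were stimulated with 9-cis-RA at 500 or 100 nM final alongside test compound for 18 h at 37 C.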

Test [6] concerns the target Retinoic acid receptor RXR-alpha (Homo sapiens) (UniProt P19793). Described as above. To be noted: HEK293T RXRa-UAS-bla, beta-lactamase ratio, antagonist mode. The gist of the method: as §1
Test [7] concerns the target Thyroid hormone receptor beta (Homo sapiens) (UniProt P10828). The test can be described thus: qHTS assay for small molecule antagonists of thyroid hormone receptor beta signaling (AID 588547; active = well fitted inhibition curve with a large enough effect in the signal ratio, with a control signal flat, not every such curve was filed as active; the % refers to the signal ratio;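 note: cells stimulated with 0.4 nM T3 agonist during compound exposure; series mostly up to about 77 µM; % is set by controls: 0 for no effect and ±100 for the full control effect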). To be noted: TR-UAS-bla HEK293, beta-lactamase ratio, antagonist mode, 18 h. The gist of the method:
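TR-UAS-bla GripTite HEK293 cells in 2% charcoal/dextran FBS medium were preincubated 4 h at 37 C, given compound (0.59 nM to 92 uM) plus 0.4 nM T3 (final) for 18 h, then CCF4 for 2 h at RT; Hill fit gave IC50.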

Test [8] can be described thus: qHTS assay for small molecule activators of the p53 signaling pathway (AID 651743; active = well fitted activation curve with a large enough effect in the signal ratio, not every such curve was filed as active; the % refers to the signal ratio; note: series mostly up to about 92 µM; % of control where 0% means no effect). Particulars: HCT-116 p53RE-bla, beta-lactamase FRET ratio, 16 h; stronger effect = higher value. The gist of the method:
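Here HCT-116 cells with an integrated p53-responsive beta-lactamase gene were incubated with compounds (16 hours, 37 C) after a 5-hour plating period; beta-lactamase activity was detected as fluorescence intensity via B/G FRET substrate.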

The nature of test [9]: qHTS assay for environmental chemicals that activate the Aryl hydrocarbon Receptor (AhR) signaling pathway (AID 651777). Note: % of control where 0% means no effect; nearly all actives have a fitted effect of over 15% in size. To be noted: 1A2-DRE human hepatoma cells, luciferase, 24 h; stronger effect = higher value. The gist of the method:
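Induction of CYP1A2 transcription through AhR is detected by luciferase in 1A2-DRE hepatoma cells. Compounds or DMSO act for 24 hr at 37 C before a 30 min One-Glo step at room temperature.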

In test [10] the target is Peroxisome proliferator-activated receptor alpha (Homo sapiens) (UniProt Q07869). The test can be described thus: qHTS assay for small molecule agonists of the peroxisome proliferator-activated receptor alpha (PPARalpha) signaling pathway (AID 651778). Note: % of control where 0% means no effect. Particulars: PathHunter PPARalpha complementation, chemiluminescence, 6 h; stronger effect = higher value. The gist of the method:
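Cells plated at 2,000/well and held overnight at 37 C, 5% CO2, then compound added by pin tool for 6 hr; after PathHunter detection reagent and 60 min at room temperature, chemiluminescence from enzyme complementation was read.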

A short description of test [11]: qHTS assay for small molecule agonists of the antioxidant response element (ARE) signaling pathway measured by Nrf2-dependant transcriptional activity - cell viability counter screen (AID 720653; active = well fitted curve in the direction sought with a large enough effect in the repeat runs; an effect the other way counts as inactive or inconclusive; note: % is set by controls: 0 for no effect and ±100 for the full control effect). Particulars: ARE-bla HepG2 viability, CellTiter-Glo ATP luminescence, 16 h; max response: stronger effect = lower value. The gist of the method: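 ARE-bla HepG2 cells (2,000/well) rested 5 hrs at 37C/5% CO2, then exposed to compounds in DMSO for 16 hrs. Viability was read in the same wells as intracellular ATP by luminescence, 30 min at room temperature after reagent addition.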

A short description of test [12]: qHTS assay for cell viability of HEK293 cells (AID 743288). Note: % is set by controls: 0 for no effect and ±100 for the full control effect; nearly all actives have a fitted effect of over 50% in size. To be noted: ATP luminescence (CellTiter-Glo), 18 h; max response: stronger effect = lower value. The gist of the method:
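ATP luminescence (CellTiter-Glo) reports metabolically competent cell number after parental HEK293 cells, 2,000/well, were treated with DMSO-dissolved compounds for 18 h at 37 C; reagent incubation 30 min, room temperature.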

Test [13] is described as follows: qHTS assay for cell viability of the p53RE-bla HCT-116 cell line (AID 743292). Note: % is set by controls: 0 for no effect and ±100 for the full control effect; nearly all actives have a fitted effect of over 55% in size. The gist of the method:
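In this qHTS counter-screen, metabolically competent p53RE-bla HCT-116 cells were counted via their ATP content. Compounds were applied for 16 h at 37 C and luciferase-coupled luminescence was measured.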

In test [14] the target is Nuclear receptor subfamily 1 group I member 2 (Rattus norvegicus) (UniProt Q9R1A7). The test can be described thus: qHTS assay for small molecule activators of the rat pregnane X receptor (rPXR) signaling pathway (AID 651751; call rule not given here; note: 0% is about no effect). Particulars: rPXR reporter cells, luciferase (One-Glo), 24 h.
Test [15] in a line: qHTS assay for small molecule activators of the human pregnane X receptor (PXR) signaling pathway (AID 720659; call rule not given here; note: 0% is about no effect).
The target of test [16] is Cytochrome P450 2D6 (Homo sapiens) (UniProt P10635). The test can be described thus: Cytochrome P450 family 2 subfamily D member 6 (CYP2D6) small molecule antagonists: luciferase biochemical (cell-free) qHTS assay (AID 1645840; active = well fitted curve in the direction sought with a large enough effect in the repeat runs; an effect the other way counts as inactive or inconclusive; note: series mostly up to about 57 µM; % is set by controls: 0 for no effect and ±100 for the full control effect; nearly all actives have a fitted effect of over 55% in size). The gist of the method: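 P450-Glo CYP2D6 system: proluciferin substrate converted by enzyme to luciferin, read by luminescence proportional to activity. Enzyme-substrate mix with compound 10 min at room temperature, then NADPH regeneration 1 h before detection reagent.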

Test [17] deals with Cytochrome P450 2C9 (Homo sapiens) (UniProt P11712). Description: Cytochrome P450 family 2 subfamily C member 9 (CYP2C9) small molecule antagonists: luciferase biochemical (cell-free) qHTS assay (AID 1645842; active = well fitted curve in the direction sought with a large enough effect in the repeat runs; an effect the other way counts as inactive or inconclusive; note: series mostly up to about 57 µM; % is set by controls: 0 for no effect and ±100 for the full control effect; nearly all actives have a fitted effect of over 55% in size). The gist of the method:
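P450-Glo CYP2C9 system: proluciferin substrate with enzyme in mix containing 0.4% BSA, 10 min at room temperature, then NADPH regeneration solution added and incubated 1 h at 37C. Detection reagent stopped reaction; luminescence read after 20 min as RLU.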

Test [18] can be described thus: Primary qHTS for inhibitors of nuclear receptor binding SET domain protein 2 (NSD2) in an RCH-ACV wild type WT cells (2C) (AID 1645877). Note: potency is the fitted concentration of half-maximal effect; nearly all actives have a fitted effect of over 70% in size.

Records with an inconclusive call do not appear. Activity calls are given as the source filed them. Unless noted, calls come from the whole dose curve; as a rule, active = well fitted curve in the direction sought with a large enough effect; inconclusive = small, poorly fitted or top-dose-only effect, or another doubt; inactive = no such curve, though single readings can be large; an effect the other way counts as inactive or inconclusive.

Sequence of Vitamin D3 receptor (Homo sapiens) (P11473 whole entry, looked up): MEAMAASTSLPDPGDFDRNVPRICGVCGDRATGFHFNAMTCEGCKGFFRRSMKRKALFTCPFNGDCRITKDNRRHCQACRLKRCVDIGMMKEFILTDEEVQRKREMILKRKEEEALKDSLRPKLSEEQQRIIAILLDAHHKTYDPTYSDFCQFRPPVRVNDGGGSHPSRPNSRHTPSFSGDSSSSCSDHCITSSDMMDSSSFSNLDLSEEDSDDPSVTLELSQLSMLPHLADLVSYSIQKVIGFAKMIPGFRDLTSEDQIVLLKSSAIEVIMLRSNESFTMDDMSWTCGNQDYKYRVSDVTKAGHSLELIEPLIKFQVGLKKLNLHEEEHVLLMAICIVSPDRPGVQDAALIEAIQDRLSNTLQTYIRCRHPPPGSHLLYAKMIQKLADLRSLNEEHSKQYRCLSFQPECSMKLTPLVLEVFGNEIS
Sequence of Thyroid hormone receptor beta (Homo sapiens) (P10828 whole entry, looked up): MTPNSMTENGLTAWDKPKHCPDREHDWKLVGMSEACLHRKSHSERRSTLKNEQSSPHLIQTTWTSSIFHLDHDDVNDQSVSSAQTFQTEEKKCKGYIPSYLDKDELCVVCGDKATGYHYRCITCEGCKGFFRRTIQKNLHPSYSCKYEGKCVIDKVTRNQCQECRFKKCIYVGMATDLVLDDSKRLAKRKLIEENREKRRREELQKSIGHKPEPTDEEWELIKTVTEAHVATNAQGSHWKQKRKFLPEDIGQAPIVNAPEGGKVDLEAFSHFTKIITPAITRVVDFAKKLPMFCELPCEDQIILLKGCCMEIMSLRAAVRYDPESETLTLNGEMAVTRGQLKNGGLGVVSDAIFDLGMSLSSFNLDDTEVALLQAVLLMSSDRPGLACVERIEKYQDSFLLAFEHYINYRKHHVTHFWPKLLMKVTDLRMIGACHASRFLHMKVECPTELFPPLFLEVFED
Sequence of Retinoic acid receptor RXR-alpha (Homo sapiens) (P19793 whole entry, looked up): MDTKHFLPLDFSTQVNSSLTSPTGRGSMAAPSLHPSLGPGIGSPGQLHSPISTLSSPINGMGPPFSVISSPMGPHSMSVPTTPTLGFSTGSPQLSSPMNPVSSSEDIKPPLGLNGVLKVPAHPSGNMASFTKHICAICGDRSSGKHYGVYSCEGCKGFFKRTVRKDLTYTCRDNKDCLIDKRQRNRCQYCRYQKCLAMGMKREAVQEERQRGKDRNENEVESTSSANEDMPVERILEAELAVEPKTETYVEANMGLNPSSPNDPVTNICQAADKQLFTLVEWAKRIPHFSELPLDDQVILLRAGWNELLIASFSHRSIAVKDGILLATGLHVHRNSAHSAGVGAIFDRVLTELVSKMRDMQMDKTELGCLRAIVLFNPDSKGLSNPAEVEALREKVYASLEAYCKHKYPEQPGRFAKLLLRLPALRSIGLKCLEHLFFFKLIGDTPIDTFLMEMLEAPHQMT
Sequence of Peroxisome proliferator-activated receptor gamma (Homo sapiens) (P37231 whole entry, looked up): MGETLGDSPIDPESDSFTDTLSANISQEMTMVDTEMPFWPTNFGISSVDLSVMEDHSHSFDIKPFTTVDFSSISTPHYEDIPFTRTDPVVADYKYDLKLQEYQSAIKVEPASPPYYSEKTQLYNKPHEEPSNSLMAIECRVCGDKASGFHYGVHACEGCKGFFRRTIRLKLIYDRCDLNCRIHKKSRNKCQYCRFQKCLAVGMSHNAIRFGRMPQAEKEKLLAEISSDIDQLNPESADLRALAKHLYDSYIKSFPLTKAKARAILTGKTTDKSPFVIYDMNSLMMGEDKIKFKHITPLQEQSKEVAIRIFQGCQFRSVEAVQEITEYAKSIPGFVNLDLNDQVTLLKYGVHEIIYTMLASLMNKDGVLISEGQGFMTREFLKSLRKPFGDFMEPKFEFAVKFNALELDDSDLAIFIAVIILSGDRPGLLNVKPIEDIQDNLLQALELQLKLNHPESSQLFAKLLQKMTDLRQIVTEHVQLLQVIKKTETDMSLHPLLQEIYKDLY
Sequence of Nuclear receptor subfamily 1 group I member 2 (Rattus norvegicus) (Q9R1A7 whole entry, looked up): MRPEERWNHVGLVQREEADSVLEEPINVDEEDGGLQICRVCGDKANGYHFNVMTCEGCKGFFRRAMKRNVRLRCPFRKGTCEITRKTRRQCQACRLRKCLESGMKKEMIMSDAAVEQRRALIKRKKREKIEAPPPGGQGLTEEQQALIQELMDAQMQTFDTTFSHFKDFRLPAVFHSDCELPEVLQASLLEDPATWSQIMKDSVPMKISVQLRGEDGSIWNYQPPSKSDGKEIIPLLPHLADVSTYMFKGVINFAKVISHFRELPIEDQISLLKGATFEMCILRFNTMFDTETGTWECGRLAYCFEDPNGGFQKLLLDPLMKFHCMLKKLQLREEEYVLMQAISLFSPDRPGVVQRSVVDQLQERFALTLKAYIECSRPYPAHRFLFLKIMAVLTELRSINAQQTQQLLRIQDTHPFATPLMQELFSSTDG
Sequence of Peroxisome proliferator-activated receptor alpha (Homo sapiens) (Q07869 whole entry, looked up): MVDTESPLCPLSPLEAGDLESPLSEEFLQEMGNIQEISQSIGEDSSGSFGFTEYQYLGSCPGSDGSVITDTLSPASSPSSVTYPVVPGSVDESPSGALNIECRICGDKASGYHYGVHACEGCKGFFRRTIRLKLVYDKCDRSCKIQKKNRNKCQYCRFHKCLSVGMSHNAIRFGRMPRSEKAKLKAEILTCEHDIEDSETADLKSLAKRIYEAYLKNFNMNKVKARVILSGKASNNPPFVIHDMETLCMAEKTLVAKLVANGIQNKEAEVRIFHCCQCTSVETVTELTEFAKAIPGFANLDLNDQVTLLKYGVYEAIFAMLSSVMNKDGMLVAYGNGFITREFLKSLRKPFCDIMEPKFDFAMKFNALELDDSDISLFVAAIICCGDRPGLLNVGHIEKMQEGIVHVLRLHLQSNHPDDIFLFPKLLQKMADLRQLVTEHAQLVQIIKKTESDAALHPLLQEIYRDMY
Sequence of Cytochrome P450 2D6 (Homo sapiens) (P10635 whole entry, looked up): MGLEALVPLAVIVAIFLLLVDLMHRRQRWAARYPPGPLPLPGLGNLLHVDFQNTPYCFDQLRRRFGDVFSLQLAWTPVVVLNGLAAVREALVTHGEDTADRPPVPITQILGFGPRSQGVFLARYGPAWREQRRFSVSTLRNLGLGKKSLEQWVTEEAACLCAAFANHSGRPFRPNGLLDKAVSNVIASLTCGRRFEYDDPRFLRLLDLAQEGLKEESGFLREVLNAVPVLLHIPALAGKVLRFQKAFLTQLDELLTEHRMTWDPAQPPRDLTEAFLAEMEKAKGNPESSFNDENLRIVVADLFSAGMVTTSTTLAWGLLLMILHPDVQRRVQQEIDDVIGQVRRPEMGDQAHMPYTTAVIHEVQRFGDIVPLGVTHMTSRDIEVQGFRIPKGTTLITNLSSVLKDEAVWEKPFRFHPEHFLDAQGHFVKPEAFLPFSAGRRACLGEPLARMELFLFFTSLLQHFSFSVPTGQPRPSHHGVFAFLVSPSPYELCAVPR
Sequence of Cytochrome P450 2C9 (Homo sapiens) (P11712 whole entry, looked up): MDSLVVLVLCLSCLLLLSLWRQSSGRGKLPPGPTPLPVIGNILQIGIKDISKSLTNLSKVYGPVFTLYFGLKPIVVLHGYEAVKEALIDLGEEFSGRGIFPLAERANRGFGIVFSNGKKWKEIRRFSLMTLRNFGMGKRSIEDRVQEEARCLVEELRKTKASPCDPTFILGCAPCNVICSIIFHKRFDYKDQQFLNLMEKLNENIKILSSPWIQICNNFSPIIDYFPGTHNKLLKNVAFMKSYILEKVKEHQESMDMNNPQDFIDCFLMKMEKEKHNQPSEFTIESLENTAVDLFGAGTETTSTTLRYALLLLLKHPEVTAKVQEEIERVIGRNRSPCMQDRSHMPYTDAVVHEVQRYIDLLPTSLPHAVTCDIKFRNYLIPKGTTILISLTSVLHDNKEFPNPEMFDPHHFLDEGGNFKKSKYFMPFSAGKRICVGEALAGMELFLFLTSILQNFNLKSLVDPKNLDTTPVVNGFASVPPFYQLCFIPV

For the compound `CC(C)=CCC/C(C)=C/CC/C(C)=C/CO`, the call in test [1], in test [3], in test [4] and in [15] was inactive. Also, the Potency result in test [2] and in [13] was “inactive” throughout. Besides, the max response in test [5] is -7.11%; in test [6], 5.64% (inactive); in test [10], 2.41% (inactive); in test [11], -6.95% (inactive); in [12] it was -6.29% (inactive); in test [14], -1.6% (inactive). In addition, in test [7], the activity change % (negative = inhibition) is 1.19% (inactive). For the same compound, the activation in test [8] was 1.11% (inactive); in [9], 1.51% (inactive).

Take `C[C@@H](C(=O)O)c1ccc(-c2ccccc2)c(F)c1`: the Potency entry in test [16] and in test [17] was “inactive” throughout.

`N#CC(=C(/N)Sc1ccccc1N)/C(C#N)=C(/N)Sc1ccccc1N`: in test [18], the Potency was 14.6 µM (active).
